“And” between values parts separate entries of the source, which are not always exact repeats. Equal entries are not always repeated. Some structures have more than one record in an assay (separate samples or runs), and their calls can disagree. The source made the active and inactive calls. The calls were made as follows, unless noted: active = hit-call score of the fitted dose curve at least 0.9, where 1 is the maximum; inconclusive = response in the unintended direction; inactive = score below 0.9.

One test can be described thus: CEETOX_H295R_MTT_cell_viability: Viability Assessment in the CeeTox HT-H295R MTT Assay (AID 2283718; active = hit-call score of the fitted dose curve at least 0.9, where 1 is the maximum; inactive = score below 0.9;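 as to AC50: curve fitted both ways so AC50 may mark viability loss or gain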). The gist of the method:
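H295R cells prestimulated 48 h with 10 uM forskolin, then exposed 48 h to test chemical (0.1% DMSO final). Viability by MTT (0.5 mg/ml, 4 h, 37 C), absorbance 570/650 nm; percent change versus DMSO, bidirectional fit.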
For `O=C(Nc1ccccc1)Nc1cnns1`, the AC50 was 65.5 µM (active). For `Clc1ccccc1-c1nnc(-c2ccccc2Cl)nn1`, the compound was classed as inactive.

In the case of `C#CCN1C(=O)COc2cc(F)c(N3C(=O)C4=C(CCCC4)C3=O)cc21`, the outcome was inactive.

Turning to `Oc1cc(Cl)ccc1Oc1ccc(Cl)cc1Cl`, the half-maximal activity concentration (AC50) was 0.0234 µM (active) and the outcome was inactive. `CCC(C)Nc1c([N+](=O)[O-])cc(C(C)(C)C)cc1[N+](=O)[O-]` (stereo not given): the AC50 is 46.9 µM (active). With `CNC(=O)/C=C(\C)OP(=O)(OC)OC`, the outcome was inactive. Regarding `CC1(C)C(C=C(Cl)Cl)C1C(=O)OC(C#N)c1ccc(F)c(Oc2ccccc2)c1` (stereo not given), the call was inactive. As to `CC(C)(C)C(O)/C(=C\c1ccc(Cl)cc1Cl)n1cncn1` (stereo not given), the outcome was inactive.

Consider `CC(C)OC(=O)Nc1cccc(Cl)c1`, for which the result was inactive. Same read-out and setting: as for `CNC(=O)CSP(=S)(OC)OC`, the entry is “inactive”; as for `O=C(O)COc1ccc(Cl)cc1Cl`, “inactive”; as for `Oc1ccc(Cl)cc1Cc1ccccc1`, “inactive”. Still for that read-out and setting: as for `CC(C)(C)C(O)C(Oc1ccc(Cl)cc1)n1cncn1` (stereo not given), the entry is “inactive”. Consider `O=C(NC(=O)c1c(F)cccc1F)Nc1ccc(OC(F)(F)C(F)OC(F)(F)F)c(Cl)c1` (stereo not given), for which the AC50 is 1.97 µM (active).

The next test can be described thus: Tanguay_ZF_120hpf_ActivityScore_legacy: (Legacy) Oregon State University Tanguay Lab 120 Hour Post-fertilization zebrafish Assay Score for Activity (AID 2283742).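 As to AC50: dechorionated Tropical 5D wild-type zebrafish embryos held singly per well; static exposure from 6 hpf until 120 hpf at 28 °C.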 An outline of the steps: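 In this whole-embryo screen, dechorionated zebrafish were exposed from 6 hpf until 120 hpf at 28C under a 0.64% DMSO vehicle. Developmental malformations and death were recorded by brightfield microscopy as binary endpoints.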
For the compound `O=C(Nc1ccccc1)Nc1cnns1`, the outcome was inactive. The same measure, in the same setting: as for `O=C(O)C(F)(F)C(F)(F)C(F)(F)C(F)(F)C(F)(F)C(F)(F)C(F)(F)F`, the entry is “inactive”.

For `Clc1ccccc1-c1nnc(-c2ccccc2Cl)nn1`, the compound was called inactive. On the same count and under the same terms, as for `C#CCN1C(=O)COc2cc(F)c(N3C(=O)C4=C(CCCC4)C3=O)cc21`, the entry is “inactive”. Consider `Oc1cc(Cl)ccc1Oc1ccc(Cl)cc1Cl`, for which the AC50 is 41.4 µM (active) and 46.5 µM (active); the call was inactive. `O=C(O)CCCOc1ccc(Cl)cc1Cl`: the compound was called inactive. The same measure, in the same setting: the entry for `CCC(C)Nc1c([N+](=O)[O-])cc(C(C)(C)C)cc1[N+](=O)[O-]` (stereo not given) is “inactive”; for `CNC(=O)/C=C(\C)OP(=O)(OC)OC` it is “inactive”; for `CC1(C)C(C=C(Cl)Cl)C1C(=O)OC(C#N)c1ccc(F)c(Oc2ccccc2)c1` (stereo not given) it is “inactive”. Turning to `CC(C)(C)C(O)/C(=C\c1ccc(Cl)cc1Cl)n1cncn1` (stereo not given), the AC50 is 94.2 µM (active). With `O=S1OCC2C(CO1)C1(Cl)C(Cl)=C(Cl)C2(Cl)C1(Cl)Cl` (stereo not given), the compound was called inactive. Regarding `CCOC1Oc2ccc(OS(C)(=O)=O)cc2C1(C)C` (stereo not given), the result was inactive. Take `CC(C)OC(=O)Nc1cccc(Cl)c1`: the AC50 was 39.2 µM (active).

In the case of `CNC(=O)CSP(=S)(OC)OC`, the compound was called inactive. On the same count and under the same terms, the entry for `CCC(C)(NC(=O)c1cc(Cl)c(C)c(Cl)c1)C(=O)CCl` (stereo not given) is “inactive”. As to `O=C(O)COc1ccc(Cl)cc1Cl`, the compound was called inactive. In the case of `Oc1ccc(Cl)cc1Cc1ccccc1`, the AC50 was 37.1 µM (active) and 23.4 µM (active) and 22.3 µM (active). Same read-out and setting: the figure for `CC(C)(C)C(O)C(Oc1ccc(Cl)cc1)n1cncn1` (stereo not given) is 26.3 µM (active) and 43 µM (active) and 47 µM (active). For `O=C(NC(=O)c1c(F)cccc1F)Nc1ccc(OC(F)(F)C(F)OC(F)(F)F)c(Cl)c1` (stereo not given), the compound was called inactive.

As a reminder, the AC50 is the midpoint of the concentration-response curve, whichever way the signal moves.

These data come from PubChem BioAssay (EPA / NIEHS).
